# Screens (PubChem)
# A selection: hits, their analogues and other compounds. The true share with any hit is near 3.5%.
# mHTT-CaM PPI inh: disrupts binding of mutant huntingtin to calmodulin. P42858. AlphaScreen His-mHTT/GST-CaM binding, luminescence. inhibition, % at 15 µM. 190,000 tested, 3.6% active. AID 1671202
# Pf apPOL block: Pf-apPOL DNA polymerase inhibition; Recombinant Pf-apPOL, molecular beacon fluorescence, 1.5 h; inhibition, % at 10 µM; 210,000 tested, 0.25% active; AID 1794808
# Hits are given with their value; n = inactive; x = no result given; + = active, no number; ! = not confirmed by another sample. No stated cut-off is given here; in the data, active means inhibition above about 50%; inactive means the rest.
SMILES,mHTT-CaM PPI inh,Pf apPOL block
CC(=O)N(C1=C(N2CCCC2)C(=O)c2ccccc2C1=O)c1ccc(F)c(F)c1,100,n
Fc1ccc(CN2CCc3nc(N4CCN(c5ccccc5)CC4)ncc3C2)cc1F,100,n
CCCCCCSc1nnc(-c2ccco2)c(-c2ccco2)n1,90.0,n
CSc1sc(C)cc1C1C(C#N)=C(N)N(c2ccccc2[N+](=O)[O-])C2=C1C(=O)CCC2 (stereo unspecified),n,n
O=C(c1c[nH]c2ccc(S(=O)(=O)Nc3ccccc3F)cc2c1=O)N1CCCC1,n,n
O=C(Nc1ccc(F)cc1)O[C@@H]1C[C@H]2C[C@@H]1[C@H]1CCCCN1C2,n,n
CC(=O)Nc1ccc(S(=O)(=O)N2CC=C(c3cn(C)c4ncccc34)CC2)cc1,n,n
CN(C)S(=O)(=O)N1CCCC2(C1)Nc1ccccc1NC2=NCc1ccccc1 (stereo unspecified),54.2,n
COc1cc(OC)c(N2C=C(C#N)S(=O)(=O)c3ccccc32)cc1Cl,n,n
CCc1ccc(OCCCC(=O)Nc2ncn[nH]2)cc1,n,n
O=C(Cc1noc2ccccc12)Nc1cccc(-c2ccc(N3CCCC3)nn2)c1,67,n
Cc1nc(C)c(-c2csc(Nc3cccc(C(=O)O)c3)n2)s1,n,n
Oc1ccc(-c2[nH]ncc2Oc2ccccc2)c(O)c1O,100,n
O=C(Nc1cccc([N+](=O)[O-])c1)c1cc(S(=O)(=O)N2CCCC2)c(Cl)cc1Cl,n,n
CCOC(=O)C1CCc2sc(NC(=O)C3CN(c4nc5ccccc5s4)C3)nc21 (stereo unspecified),n,n
Cc1ccc2nc(-c3ccc(C)o3)c(NC(=O)C(Cl)Cl)n2c1,n,n
CCOC(=O)c1c(NC(=O)C2Cc3ccccc3C(=O)O2)sc(C)c1C (stereo unspecified),n,n
C(#Cc1ccccc1)CN1CCN(CC#Cc2ccccc2)CC1,n,n
CCCc1c(C)nc2c(C(=O)NCc3ccccc3)c[nH]n2c1=O,n,n
CCOc1ccc(NC(=O)C(c2ccccc2)c2ccccc2)c([N+](=O)[O-])c1,50.2,n
CC(C(=O)NCc1ccccn1)N1CCN(c2ccccc2Cl)CC1 (stereo unspecified),75,n
OC(COCC12CC3CC(CC(C3)C1)C2)CN1CCN(c2ccccc2)CC1 (stereo unspecified),57.2,n
Cc1ccc(Nc2nc(O)c(C3=c4cc(Br)ccc4=NC3=O)s2)cc1C,n,n
CCN(CC)C(=O)c1cc2c(n1C)CCN(Cc1cccc(C)c1)C2,n,n
CC(=O)N(Cc1ccco1)C(C)CCC=C(C)C (stereo unspecified),n,n
SMILES,mHTT-CaM PPI inh,Pf apPOL block
COc1nn(C)cc1C(=O)N1Cc2nn(C(C)(C)C)c(-n3cccc3)c2C1,n,n
COc1ccc(C2CC(c3cccc(C)c3)=NN2C(=O)CN2CCOCC2)cc1 (stereo unspecified),66,n
Cn1cnc2cc(NCc3nc4ccccc4n3Cc3ccccc3)ccc21,88!,n
Cc1cccc(CN2CCCN(c3cccc(NC(=O)C4CCC4)c3)C2=O)c1,n,n
Cc1cc(C(=O)N2CCOCC2)nn1CC(=O)NCc1ccc2c(c1)OCO2,n,n
CCCc1ccc(OCC(O)CN2CCOCC2)cc1 (stereo unspecified),n,n
Cc1ccc(C(O)=C2C(=O)C(=O)N(c3ccc(O)cc3)C2c2ccc([N+](=O)[O-])cc2)cc1 (stereo unspecified),n,n
COc1ccc(C2=CC(c3ccccc3)SC(N)=N2)cc1 (stereo unspecified),n,x
COCOCCn1cc(CN2CCS(=O)(=O)N(Cc3ccc(-c4ccc(F)nc4)cc3)C(CC(C)C)C2=O)nn1 (stereo unspecified),50,n
Cc1ccccc1CNC(=O)Cc1ccccc1,n,n
Cc1ccccc1NC(=O)C1CCCN(c2ncnc3c2nc2n3CCCCC2)C1 (stereo unspecified),n,n
COc1cc(CNc2ccc(F)c(Cl)c2)c([N+](=O)[O-])cc1OC,62,n
Clc1ccc(OCCN2CCOCC2)cc1,n,82.2
CCC(=O)N(CCC1(c2ccccc2)CCOC(C)(C)C1)Cc1ccc(OC)c(OC)c1 (stereo unspecified),n,n
CCN(CC)c1ccc(CN2CCSCC2)cc1,n,n
COc1ccc(CC(=O)N2CCCC2c2nc(-c3ccccc3OC)no2)cc1 (stereo unspecified),n,n
Cc1cc(OCC(=O)Nc2ccccc2F)nc(N2CCCC(C)C2)n1 (stereo unspecified),n,n
CC(=O)N(Cc1ccc2c(c1)OCO2)Cc1cc(-c2ccc(C)cc2C)on1,61,n
O=C(Nc1ccc(-c2ccc([N+](=O)[O-])cc2)cc1)c1ccco1,n,n
N#Cc1c(NC(=O)/C=C/C(=O)O)sc2c1CCC2,n,x
COCOCCn1cc(CN2CCS(=O)(=O)N(Cc3ccc(-c4ccc(F)nc4)cc3)C(C(C)C)C2=O)nn1 (stereo unspecified),n,n
CCOC(=O)/C=C1\CN(Cc2ccc(OC)cc2)S(=O)(=O)c2ccc(C(F)(F)F)cc21,53.0,77.7
Cc1cccc(C(=O)N2CCCC2COc2ccc(C(=O)N3CCCC3)cc2)c1 (stereo unspecified),n,n
COc1ccc2oc(C)c(C(C)=O)c2c1,n,98
O=C(Cc1nc(-c2ccccc2)n[nH]1)Nc1ccc(Cl)cc1,n,n
SMILES,mHTT-CaM PPI inh,Pf apPOL block
CC1CCc2cc(F)cc3c(O)c(C(=O)Nc4ncccc4O)c(=O)n1c23 (stereo unspecified),n,n
O=C(Oc1ccc2c(c1)OC(=Cc1ccco1)C2=O)c1ccco1,n,n
CN1CC=C2C(C#N)=C(N)C(C#N)(C#N)C(c3cccc(Cl)c3)C2C1 (stereo unspecified),n,n
COc1ccc(OC)c(NC(=O)COc2c(C)cc(Cl)cc2Cl)c1,n,n
N#C/C(=C\c1c[nH]c2ccccc12)c1[nH]nc(N)c1C#N,54.1,n
COc1ccc(Cl)cc1NC(=O)C1CCN(c2nccc3sccc23)CC1,100.3,n
COc1ccc(-c2ccc(CN3C(CC(C)C)C(=O)N(Cc4cn(Cc5ccco5)nn4)CCS3(=O)=O)cc2)cc1 (stereo unspecified),n,n
COc1ccc(C(C(=O)Nc2ccc3c(c2)OCO3)N(C)C(=O)CNC(C)=O)cc1 (stereo unspecified),n,n
CC(C)C1C(=O)N(Cc2cn(CC3CCCCC3)nn2)CCS(=O)(=O)N1Cc1ccc(-c2ccncc2)cc1 (stereo unspecified),54,n
Cc1c(CC(Cl)(Cl)Cl)c2c(n1-c1ccccc1[N+](=O)[O-])CCCC2=O,n,n
COc1cccc(NC(=O)N2CCN(C)c3ccccc32)c1,53,n
O=[N+]([O-])c1cc(Cl)ccc1NCCNS(=O)(=O)c1ccccc1,n,n
CCN(CC)c1ccc(/C=C2\N=C(SC)SC2=O)cc1,64,n
CCN(CC)CC(=O)Nc1ccc2c(c1)Nc1ccccc1CC2,n,n
COc1ccc(C(=O)N2CCN(c3cc(C)ccc3F)C(=O)C2C)cc1 (stereo unspecified),n,n
Cc1cc(OCC(=O)N2N=C(C3CCCCC3)CC2(O)C(F)(F)F)ccc1Cl (stereo unspecified),100,n
O=C(Nc1c(Cl)cccc1Cl)c1cc(-c2ccco2)on1,n,n
COCCNC(=O)C1(C)CCC(=O)N1CCc1c[nH]c2ccccc12 (stereo unspecified),n,n
CCOC(=O)COc1ccccc1C=C(C#N)C(=O)c1cccc(C(F)(F)F)c1,x,n
CCn1cnnc1C1CCN(CCOc2ccccc2)CC1,n,n
Cc1cc(C)c2ccc(CO)nc2c1O,n,n
Cc1ccc(C2=NNC(C)(CC(=O)Nc3ccccc3)S2)cc1 (stereo unspecified),72.0,n
COC(=O)c1cnc2nc(C)ccc2c1Nc1ccc(F)c(Cl)c1,n,n
CCN(CC)c1ccc(NC(=O)CCS(=O)(=O)c2cccc3nsnc23)c(C)c1,n,n
O=C(O)COc1ccc2c(c1)OC(=Cc1ccc(Cl)c(Cl)c1)C2=O,n,62.9
COc1ccc(N2C(=O)CCC(C(=O)Nc3cc(OC)ccc3OC)C2c2ccc(F)cc2)cc1 (stereo unspecified),n,n
Brc1ccc2c(c1)C1CC(c3cccs3)=NN1C1(CCCC1)O2 (stereo unspecified),72,n
